Only a selection was taken, and hits are over-represented in it overall.
RE007 growth inh – less growth of the S. pombe RE007 Vpr strain; S. pombe RE007 Vpr strain, BacTiter-Glo ATP luminescence, 24 h; Potency, µM (doses to about 92.2 µM), hits mostly inhibitors; 360,000 tested, 0.21% active; active = well fitted falling curve with a large enough effect; inconclusive = small, poorly fitted or top-dose-only effect; inactive = no such curve, though single readings can be large or run the other way; note: nearly all actives have a fitted effect of over 50% in size
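Fission yeast strain RE007, carrying one chromosomally integrated HIV-1 vpr copy, was seeded at OD 0.01 in PMG+AL medium with 23 nL pinned compound. After 24 h at 30 °C and 99% humidity, viability was read by BacTiter-Glo luminescence.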
LmPK inh – blocks Leishmania mexicana pyruvate kinase activity; Q27686; Potency, µM (series often up to 57.5 µM), actives largely listed as inhibitors; purified LmPK, Kinase-Glo ATP luminescence, 1 h; 290,000 tested, 0.37% active; AID 1721
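Kinase-Glo luminescence read after 1 h RT reaction of 0.1 nM LmPK with 0.5 mM PEP and 0.1 mM ADP. Activity scaled between uninhibited and enzyme-free controls.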
TbPYK inhibitor – blocks Trypanosoma brucei pyruvate kinase; Q57TT1; TbPYK enzyme, Kinase-Glo Plus ATP luminescence, 45 min; Potency, µM (series often up to 76.8 µM), usual class: inhibitors; 410,000 tested, 0.12% active; AID 624173; note: nearly all actives have a fitted effect of over 50% in size
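Glycolytic pyruvate kinase of T. brucei was incubated with substrate, test compound and 130 uM ADP for 45 minutes at room temperature. Luminescent Kinase-Glo Plus signal was measured after 10 minutes.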
Giardia FBPA inh – inhibitors of Giardia lamblia fructose-1,6-bisphosphate aldolase; 290,000 tested, 0.71% active; Potency, µM (top dose mostly 59.6 µM), hits mostly inhibitors; purified Giardia FBPA; A8B2U2; note: nearly all actives have a fitted effect of over 55% in size
Target sequence (A8B2U2 whole entry, looked up): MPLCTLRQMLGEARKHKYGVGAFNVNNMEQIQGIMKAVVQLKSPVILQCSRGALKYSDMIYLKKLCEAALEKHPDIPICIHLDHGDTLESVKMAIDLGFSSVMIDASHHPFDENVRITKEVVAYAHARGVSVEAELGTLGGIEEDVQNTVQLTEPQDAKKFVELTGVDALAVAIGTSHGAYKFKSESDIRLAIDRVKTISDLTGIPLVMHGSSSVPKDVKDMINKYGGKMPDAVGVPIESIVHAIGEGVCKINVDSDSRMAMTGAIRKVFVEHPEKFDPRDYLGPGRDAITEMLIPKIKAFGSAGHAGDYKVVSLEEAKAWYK
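40 nM FBPA preincubated 10 min at RT with compound (up to 57.5 uM final), then substrate plus GAPDH/TPI/NAD/arsenate coupling and diaphorase/resazurin added. Fluorescence read after 20 min at RT, 525/598 nm.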
Shiga toxin inh – inhibitors of Shiga toxin in Vero cells. Vero cells, Shiga toxin protein synthesis inhibition reporter. 290,000 tested, 9.2% active. AID 2315. inhibition, % at 38.7 µM; in the data active = inhibition mostly above about 28%, no sharp cut-off; inactive = mostly below about 43%
Cycloheximide cs – affects cycloheximide protein synthesis inhibition readout, counter-screen; AID 2314; 300,000 tested, 12% active; cell reporter, cycloheximide protein synthesis inhibition counterscreen; max response, %; in the data active = max response mostly above about 13%, no sharp cut-off; inactive = mostly below about 14%; note: read at 38.3 µM for the half of the compounds with a filed dose
A number is an active result; n = inactive; u = inconclusive; x = no result shown; [ ] = remark or other dose. Unless noted, calls come from the whole dose curve; as a rule, active = well fitted curve in the direction sought with a large enough effect; inconclusive = small, poorly fitted or top-dose-only effect, or another doubt; inactive = no such curve, though single readings can be large; an effect the other way counts as inactive or inconclusive.

SMILES | RE007 growth inh | LmPK inh | TbPYK inhibitor | Giardia FBPA inh | Shiga toxin inh | Cycloheximide cs
CCCc1ccc(OC(=O)c2cccs2)cc1 | n | n | n | n | n | n
COC(=O)c1sc(NC(=S)NC(=O)c2ccccc2F)nc1C | n | n | n | n | 160 | 51
COc1ccc2c(c1OC)C(=O)OC2Nc1nc(-c2cccc([N+](=O)[O-])c2)cs1 (stereo unspecified) | n | n | n | n | 43 | 57
CC(C)n1cc(CN2CCC(C(=O)Nc3ccc(Oc4ccccc4F)cc3)CC2)cn1 | n | n | n | n | n | n
O=C(Cc1ccccc1)Nc1ccc(NC(=O)Cc2ccccc2)c(Cl)c1 | n | n | n | n | n | n
COCCOC(=O)N1CCCCC1c1cc(C(=O)Nc2cccc3c2CCCC3)no1 (stereo unspecified) | n | x | n | x | x | x
c1ccc(Nc2ncnc3c2oc2ccccc23)cc1 | n | n | n | n | 121 | 66
Oc1cccc2ccc(/C=C/c3cccs3)nc12 | u | 22.4µM | n | n | 67.9 | 35.8
Cc1nc2ccc(NC(=O)c3ccco3)cc2nc1C | n | n | n | n | 59 | 17
O=C(/C=C/c1ccc(Cl)cc1Cl)Nc1cccc(S(=O)(=O)NC2=NCCC2)c1 | n | n | n | n | n | 14
O=C(O)CN1C(=O)C(=O)N(Cc2ccc(C(F)(F)F)cc2)C1=O | n | n | n | n | n | n
Cc1cc(C)c2c(c1)/C(=N/NC(=O)c1ccc(O)cc1)CCC2 | n | n | n | n | 36.1 | 22.3
C/C(=C\C(=O)c1ccc(Cl)cc1)Nc1ccc(N2CCOCC2)cc1 | n | n | n | n | n | n
COc1ccccc1NC(=O)CSc1nc(SC)ns1 | n | n | n | n | n | n
CN=C(Nc1ccc(Cl)cc1)c1ccc(C(F)(F)F)cc1 | n | n | n | n | n | 15
CC(=O)c1c(C)[nH]c2ccccc2c1=O | n | n | n | n | n | n
O=C(N/N=C/c1cccc(O)c1)c1cc(-c2ccc3c(c2)OCO3)n[nH]1 | n | n | n | n | n | 10
CNc1ncncc1-c1ccc(C(=O)N(C)C)cc1 | x | x | x | n | x | x
COc1cc(SC)ccc1C(=O)Nc1cccc(C)n1 | n | n | n | n | 83.8 | 33.1
CNC(=O)c1ccsc1NC(=O)c1coc2ccccc2c1=O | n | n | n | n | n | n
COc1ccc(-n2c(=O)c3c4c(sc3n(Cc3ccc(C)cc3C)c2=O)CCC4)c(OC)c1 | x | x | n | x | x | x
O=C(CSc1ncn(-c2ccccc2)n1)Nc1ccc(Br)cn1 | n[3.69 µM] | n | x | n | n | n
CSc1nc(SCc2ccccc2)[nH]c(=O)n1 | n | x | n | x | x | x
O=C(O)CCC(=O)N1N=C(c2ccccc2)CC1c1ccc2nccnc2c1 (stereo unspecified) | x | n | n | n | n | n
COc1ccc(OC)c(CNC(=O)c2cc3ccc4cccnc4c3[nH]2)c1 | x | x | n | x | x | x
SMILES | RE007 growth inh | LmPK inh | TbPYK inhibitor | Giardia FBPA inh | Shiga toxin inh | Cycloheximide cs
CCn1c(SCC(=O)c2ccc(C)cc2)nnc1-c1ccoc1C | n | n | n | n | n | 27
COc1ccc(/C=N\NC(=O)c2ccc(F)cc2)cc1COc1ccccc1C(N)=O | n | n | n | x | n | n
CCc1ccc(Nc2nnc(SCC(=O)N(C)C3CCS(=O)(=O)C3)s2)cc1 (stereo unspecified) | n | n | n | n | n | 17
COc1cc(/C=N/NC(=O)NC23CC4CC(CC(C4)C2)C3)ccc1OCC(N)=O | n | n | n | n | n | n
CCOC(=O)c1cc(C#N)c(SCC(=O)Nc2ccc(C(C)=O)cc2)[nH]c1=O | n | n | n | n | 46.9 | 17.4
CCCCCc1nc2ccccc2c(=O)n1N | n | n | n | n | n | 22
Cc1cccc(N/N=C/c2ccncc2)c1 | n | n | n | n | 45 | 34
O=C(CNC(=O)c1ccc(Cl)cc1)c1ccc(Cl)cc1 | n | n | n | n | 52 | 16
CCCc1cc(C(=O)Nc2ccc(C)cc2)no1 | n | n | n | n | 127 | 34
NS(=O)(=O)c1ccc(NC(=O)Cn2nc(C(=O)O)c3ccccc3c2=O)cc1 | n | n | n | n | n | n
COc1ccc(OCc2ccc(/C=N\NC(=O)c3sccc3C)o2)cc1 | n | n | n | x | 68 | 25
O=C(NC1CC1)c1sc2cc(F)ccc2c1Cl | u | x | n | x | x | x
O=C(O)Cn1ccc2ccccc21 | n | n | n | n | n | n
CCN(CC)C(=O)c1ccc(-c2cccs2)s1 | n | n | n | n | 93.5 | 55.7
Cc1cccc(C(=O)NCC(=O)OCC(=O)c2cc(C)n(CC3CCCO3)c2C)c1 (stereo unspecified) | n | n | n | n | 89 | 48
CCCCC/C=C\C/C=C\C/C=C\C/C=C\CCCC(=O)O[C@@H](CO)COCCCCCCCCCCCCCCCC | x | x | x | n | x | x
O=C(c1ccccc1)n1nc(-c2ccccc2)nc1NCc1ccco1 | n | n | n | n | n | n
O=C(O)/C=C/C(=O)Nc1ccccc1-c1ccccc1NC(=O)/C=C/C(=O)O | n | n | n | n | n | n
O=C(O)CCn1nnc(-c2cccs2)n1 | n | n | n | x | n | n
CCOc1ccc(C2C(C(N)=O)=C(C)Nc3nc(-c4ccc(OC)cc4)nn32)cc1 (stereo unspecified) | x | x | n | x | x | x
O=C(C1CC(=O)N(c2ccc(F)cc2)C1)N1CCC(c2nc3ccccc3[nH]2)CC1 (stereo unspecified) | n | x | n | x | x | x
CNC(=S)N/N=C1\C(=O)c2cccc3cccc1c23 | n | n | n | n | n | 22.8
CCc1ccc(NC(=O)c2cnc(SC)nc2C)cc1 | n | n | n | n | n | 28.9

Source: PubChem (National Center for Advancing Translational Sciences (NCATS))
